The values that follow come from PubChem BioAssay AID686978 (National Center for Advancing Translational Sciences (NCATS), 2013).

“And” between values parts separate entries of the source, which are not always exact repeats. Equal entries are not always repeated. Screen size: about 420,000 compounds; about 64,000 (15%) were called active. Inconclusive results (about 27%) are left out. The list is a sample of the results. Unmarked numbers belong to inactive results. Calls follow the shape of the dose curve; as a rule, active = well fitted inhibition curve with a large enough effect; inconclusive = small, poorly fitted or top-dose-only effect; inactive = flat fitted curve, though single readings scatter.
% is scaled to controls: 0 for no effect and ±100 for the full control effect; potency is read from the fitted curve at half-maximal effect.

This assay is described as follows: qHTS for Inhibitors of human tyrosyl-DNA phosphodiesterase 1 (TDP1): qHTS in cells in absence of CPT. Also: nearly all actives have a fitted effect of over 55% in size. Conditions: DT40 Tdp1-/- hTDP1 cells, no CPT, ATP luminescence, 48 h; activity change, negative = growth inhibition: at 46.2 µM (top of the series). Put shortly:
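DT40 Tdp1-/-;hTDP1 cells, no CPT (DMSO vehicle only), 400 cells/well; compounds pin-transferred; ≥48 hr, 37 °C; CellTiter-Glo 30 min RT dark, luminescence read.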
On the technique in general: In qHTS, concentration-response curves come from the screen itself.
Turning to `CCOc1ccc(N(CC)C(=O)c2cc3c(=O)oc4ccccc4c3s2)cc1`, the “activity change, negative = growth inhibition” value was -25.6%. For the molecule `C=CCSc1nc(Cc2ccc(Cl)cc2)nc2ccccc12`, the “activity change, negative = growth inhibition” value is -0.879%. Still for that read-out and setting: next, `COc1ccccc1C1SCCN1C(=O)c1ccc([N+](=O)[O-])cc1` (stereo not drawn): 4.74%. On the same count and under the same terms, next, `CC(=O)C(CC(=O)N1CCCC1)C(=O)Nc1ccc(Cl)cc1` (stereo not drawn): -8.38%. The same measure, in the same setting: next, `S=C(NC1CCCCC1)NN1CCOCC1`: 11.9%. In the case of `Cc1nn(C)c(C)c1S(=O)(=O)N1CCc2ccccc21`, the “activity change, negative = growth inhibition” value is -29.2%. On the same count and under the same terms, then `CCC1OC(C2CC2)CC2=C1C(=O)OC(C)(C)O2` (stereo not drawn), with -5.73%; and `COc1cccc(NC(=O)COc2cc(C)cc3oc(=O)cc(C)c23)c1`, with 10.1%. Consider `Cc1ccc(NC(=O)C2CCCN2S(=O)(=O)c2cccc3cccnc23)c(C)c1` (stereo not drawn), for which the Potency was 18.4 µM (active) and 16.4 µM (active). On to `COC(=O)C(C)Sc1ccc2nnc(-c3cccc(F)c3)n2n1` (stereo not drawn), for which the “activity change, negative = growth inhibition” value is -17.7%. As for `Cc1cc(=O)oc(C)c1C(=O)NC1CC(C)(C)NC(C)(C)C1`, the “activity change, negative = growth inhibition” value was -1.14%. On the same count and under the same terms, next, `CCCC(NS(=O)(=O)c1ccc(OC)cc1)C(=O)O` (stereo not drawn): -6.51%; `CC(=O)c1ccc(NC(=O)Cn2c(=O)oc3ccccc32)cc1`: -10.3%; `COc1cc(C2C(C(=O)c3sc(C)nc3C)=C(O)C(=O)N2CCN(C)C)cc(OC)c1OC` (stereo not drawn): 9.07%. Still for that read-out and setting: next, `CC(Cc1cccs1)NC(=O)c1cccc(Cl)c1` (stereo not drawn): -29.3%; `C=CCOc1ccccc1CNn1c(C)n[nH]c1=S`: -17.6%; `O=C(Oc1ccc(Br)cc1)c1cccnc1`: -13.7%. For the molecule `COc1cc2c(cc1OC)C(c1ccncc1)CC(=O)N2` (stereo not drawn), the “activity change, negative = growth inhibition” value is 18.7%. Regarding `Cc1cccc([C@H]2[C@@H]3C=CC[C@@H](C)[C@@H]3C(=O)N2Cc2ccccc2)c1`, the Potency is 14.6 µM (active). For the molecule `O=C1NC(c2ccccc2)CCC1(Cl)Cl` (stereo not drawn), the “activity change, negative = growth inhibition” value is -3.73%.

For the molecule `COc1cc(C2CC(=O)N3CN(Cc4ccccc4)CSC3=C2C#N)ccc1OCc1ccccc1` (stereo not drawn), the “activity change, negative = growth inhibition” value is -22%. Consider `O=S(=O)(c1ccccc1)c1nc(-c2ccc(Cl)cc2Cl)oc1N1CCCCC1`, for which the Potency was 13 µM (active). Regarding `CCOC(=O)C1CCN(C(=O)Nc2ccc(C)c(Cl)c2)CC1`, the “activity change, negative = growth inhibition” value was -18.4%. The same measure, in the same setting: next, `C/C=C1\C2C=C(C)CC1(N)c1ccc(=O)[nH]c1C2` (stereo not drawn): -12.4% [at 92.5 µM]; `Cc1nn(-c2ccccc2)c(CC(C)(C)C(=O)O)c1C(=O)O`: -4.67%; `COc1cccc(/C=C2\SC(=N)N(c3ccc(F)cc3)C2=O)c1`: -22.3%. On the same count and under the same terms, then `CCCc1nnc(NC(=O)c2cc(OC)cc(OC)c2)s1`, with -14.6%. On the same count and under the same terms, then `Cn1c2c(c(=O)n(C)c1=O)C(c1ccc(O)cc1)Nc1ccccc1O2` (stereo not drawn), with -2.2%; and `Cc1ccc(NC(=O)c2oc3ccccc3c2C)c([N+](=O)[O-])c1`, with -25%; and `COc1ccc(CN2CC(C(=O)NCCc3ccc(Cl)cc3)CC2=O)cc1` (stereo not drawn), with 6.36%. For `CCC(=O)Nc1ccccc1C(=O)N1CCN(Cc2ccccc2)CC1`, the “activity change, negative = growth inhibition” value was -24.9%. With `Cc1onc(-c2ccccc2)c1C(=O)N1CCOCC1`, the “activity change, negative = growth inhibition” value is -11%.

For the molecule `COc1ccc(C2C(C(C)=O)=C(O)C(=O)N2CCc2c[nH]c3ccccc23)cc1` (stereo not drawn), the “activity change, negative = growth inhibition” value was -14.6%. Still for that read-out and setting: next, `Cc1ccc(C)c(N2CCN(C(=O)CCc3c(C)nc4c(c3C)c(=O)n(C)c(=O)n4C)CC2)c1`: -2.29%. The same measure, in the same setting: then `Cc1ccc(CN2C(=O)SC(Nc3ccccc3)C2=O)cc1` (stereo not drawn), with -22.8%. For `CSCCC(NC(=O)c1ccccc1)C(=O)N1CCCCCCC1` (stereo not drawn), the “activity change, negative = growth inhibition” value is -4.61%.

For `Cc1cccn2c(=O)c3cc(C(=O)NCCN4CCOCC4)c(=N)n(Cc4cccnc4)c3nc12`, the Potency is 8.2 µM (active). For `COc1cccc2c1C(=O)c1c(O)c3c(c(O)c1C2=O)CC(O)(C(C)=NNC(=O)c1ccc(Cl)c(Cl)c1)CC3OC1CC(N)C(O)C(C)O1` (stereo not drawn), the Potency is 0.164 µM (active). For `CC1CC(C)CN(C(=O)CCNC(=O)Cn2cnc3ccccc3c2=O)C1` (stereo not drawn), the “activity change, negative = growth inhibition” value is -6.93%. The same measure, in the same setting: then `COc1cccc(CNC(=O)C2CCN(S(=O)(=O)c3ccc4c(ccn4C)c3)CC2)c1`, with 1.01%. On to `CN(C)N(C)C(=O)C(O)(c1ccccc1)c1ccccc1`, for which the Potency result was “inactive”. Turning to `O=C1c2ccccc2C(=O)N1CCc1nn[nH]n1`, the “activity change, negative = growth inhibition” value is -5.45%. Same read-out and setting: next, `CC(=O)NCCC(=O)Nc1nc(-c2ccc3c(c2)OCCO3)cs1`: -6.56%. Turning to `Cc1ccc(CN2CCNC(=O)C2CC(=O)NCc2csc(C(C)C)n2)cc1` (stereo not drawn), the “activity change, negative = growth inhibition” value is -4.7%. On the same count and under the same terms, next, `CCOc1ccccc1C1C(C(=O)OC)=CN(C)C=C1C(=O)OC`: -4.81%; `COc1ccc(C)cc1NC(=O)NCCCCc1ccccc1`: 12.6%.

Turning to `CCCCN(C(=O)CSCc1ccc(C)cc1)c1c(N)n(Cc2ccccc2)c(=O)[nH]c1=O`, the Potency is 25.9 µM (active). As to `Cc1cc(C)c2[nH]c(=O)c(CN(Cc3ccccc3)C(=S)NCCCN(C)C)cc2c1`, the Potency was 16.4 µM (active). On to `CN(C(=O)c1cccc(NC(=O)Cc2ccc(NC(=O)C3CCCN(C(=O)C4CCCC4)C3)cc2)c1)C1CCC1` (stereo not drawn), for which the Potency was 20.6 µM (active). As for `COc1cc(/C=N/Nc2nn3cnnc3c3ccccc23)cc(OC)c1OC`, the Potency is 16.4 µM (active). Turning to `CNc1nc2c(C)cccn2c(=O)c1C=Nc1ccc(OC)cc1`, the “activity change, negative = growth inhibition” value is 8.41%. Still for that read-out and setting: then `Cc1ccc(CNC(=O)CCC(=O)N2CC(C)Sc3ccccc32)cc1` (stereo not drawn), with -18%. On to `Cn1c(=O)c2cn(-c3cccc4ccccc34)cc2n(C)c1=O`, for which the Potency is 25.9 µM (active).
